The values below come from PubChem BioAssay (NCI).

This is part of a sample that, as a whole, favours compounds with a hit. Of some 79,000 tested, about 15% had one in any assay. A number with no mark means an inactive call. Active and inactive are the calls of the source. Rule as the data show it: active = growth inhibition above about 70%; inactive = the rest.

A short description of assay [1]: NCI Yeast Anticancer Drug Screen. Data for the rad50 strain (AID 155).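 Also: 0% = growth of vehicle-only cultures of the same strain.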 The note with it: S. cerevisiae rad50 strain growth inhibition; at 50.0 µM; stronger effect = higher value. Put shortly: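 A DNA repair-deficient yeast mutant serves as the test organism; compound-induced growth inhibition is calculated against vehicle-treated cells.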
Assay [2] in a line: NCI Yeast Anticancer Drug Screen. Data for the mec2-1 strain (AID 157). The note with it: S. cerevisiae mec2-1 strain, at 50.0 µM, stronger effect = higher value. Put shortly:
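mec2-1 yeast strain, carrying an alteration in DNA damage repair or cell cycle control, was exposed to compounds; growth inhibition was measured relative to vehicle-treated controls.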

Assay [3] in a line: NCI Yeast Anticancer Drug Screen. Data for the sgs1 mgt1 strain (AID 161).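 Also: 0% = growth of cultures given vehicle only.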 The note with it: S. cerevisiae sgs1 mgt1 strain, at 50.0 µM, stronger effect = higher value. Put shortly:
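This yeast growth screen uses a strain with defined DNA-repair lesions; compound-treated growth is compared with vehicle-treated growth.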

Assay [4] in a line: NCI Yeast Anticancer Drug Screen. Data for the cln2 rad14 strain (AID 165).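 Also: 0% = growth equal to vehicle treated cultures.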 The note with it: S. cerevisiae cln2 rad14 strain, at 50.0 µM, stronger effect = higher value. Put shortly: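 Yeast carrying cln2 and rad14 alterations (cell cycle control and DNA damage repair) were exposed to compounds. Growth inhibition was measured against vehicle-treated controls.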
Assay [5] is described as follows: NCI Yeast Anticancer Drug Screen. Data for the bub3 strain (AID 167). The note with it: S. cerevisiae bub3 mutant strain, at 50.0 µM, stronger effect = higher value. In outline: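 Inhibition values come from growth of compound-treated mutant yeast normalised to vehicle-treated controls.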
The nature of assay [6]: NCI Yeast Anticancer Drug Screen. Data for the mlh1 rad18 strain (AID 175). The note with it: S. cerevisiae mlh1 rad18 strain growth inhibition; at 50.0 µM; stronger effect = higher value. Put shortly:
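Growth inhibition of the yeast strain was measured after compound exposure and expressed relative to vehicle-treated controls. The strain carries defined defects in DNA damage repair.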

Take `CC1(C)N=C(N)N=C(N)N1c1ccc(CCCCCCc2ccc(S(=O)(=O)F)cc2)cc1`: the growth inhibition is 99.5% (active) in assay [1]; 99% (active) in assay [2]; 99.5% (active) in assay [3]; 99% (active) in assay [4]; 99% (active) in assay [5]; 99.4% (active) in assay [6].
Regarding `CCOC(=O)C(Cc1ccc(N(CCCl)CCCl)cc1)NC(=O)C(NC(C)=O)C(C)C` (stereo not given), the growth inhibition in assay [1] is 36.9%; in assay [2], 13.3%; in assay [3] it was 33.2%; in assay [4], 17.4%; in assay [5] it was 29.7%; in assay [6], 28.4%.
As for `C1=C(c2ccccc2)CCN(C2(c3ccccc3)CCCCC2)C1`, the growth inhibition in assay [1] was -5.6%; in assay [2] it was 0.75%; in assay [3], -4.2%; in assay [4], -33.5%; in assay [5], 16.5%; in assay [6] it was 9.35%.
In the case of `O=S(OO)c1cc(Cl)c(O)c(Cl)c1` (stereo not given), the growth inhibition in assay [1] was 3.5%; in assay [2] it was -24.1%; in assay [3], -1.55%; in assay [4], 7.55%; in assay [5] it was -10.7%; in assay [6], 3.4%.
`CCC1CC[Si](C)(C)CC12C(=O)NC(=O)NC2=O` (stereo not given): the growth inhibition in assay [1] was 0.85%; in assay [2] it was -2.25%; in assay [3], 11.5%; in assay [4], 1.65%; in assay [5], 12.9%; in assay [6], -0.55%.
With `CCOP(=O)(OCC)Oc1ccncc1`, the growth inhibition in assay [1] was -2.8%; in assay [2], -0.3%; in assay [3] it was -7.6%; in assay [4], -4.25%; in assay [5], 7.75%; in assay [6] it was 4.1%.
With `C[N+](C)(C)CC1(COC(=O)C(O)(c2ccccc2)c2ccccc2)CCCCC1`, the growth inhibition in assay [1] is -3.5%; in assay [2], 6.45%; in assay [3], -16.8%; in assay [4], -7.2%; in assay [5], -2.95%; in assay [6], 5.05%.
`PCc1ccccc1.[Cl][Hg][Cl]`: the growth inhibition in assay [1] is -34.7%; in assay [2], 12.7%; in assay [3], 14.2%; in assay [4], -59.4%; in assay [5] it was -6%; in assay [6], 12.6%.
As for `O=P1(N(CCCl)CCCl)NCCCO1` (stereo not given), the growth inhibition in assay [1] is -8.1%; in assay [2] it was -32.2%; in assay [3], -6.1%; in assay [4], 4.8%; in assay [5], -15.2%; in assay [6] it was -7.05%.
For `[C-]#[O+].[C-]#[O+].[C-]#[O+].[C-]#[O+].[C-]#[O+].[CH3][Sn]([Cl])[c]1ccccc1.[Mn]`, the growth inhibition in assay [1] is 91.5% (active); in assay [2], 96.5% (active); in assay [3], 89.7% (active); in assay [4], 88.6% (active); in assay [5], 96% (active); in assay [6] it was 92.5% (active).
`Nc1c([N+](=O)[O-])cncc1[N+](=O)[O-]`: the growth inhibition is -30.6% in assay [1]; -4.15% in assay [2]; -14.3% in assay [3]; -40.6% in assay [4]; -41.9% in assay [5]; -6.8% in assay [6].
In the case of `CC1CS1` (stereo not given), the growth inhibition was -5.7% in assay [1]; 4.8% in assay [2]; -10.1% in assay [3]; 2.9% in assay [4]; 12.2% in assay [5]; -11.1% in assay [6].
On to `CC(=O)Nc1nc2c(ncn2C2OCC(OC(C)=O)C(OC(C)=O)C2OC(C)=O)c(=O)[nH]1` (stereo not given) (tested in a mixture with another compound), for which the growth inhibition in assay [1] is 4.1%; in assay [2], -4.35%; in assay [3] it was 2.65%; in assay [4] it was -6.9%; in assay [5], 6.1%; in assay [6], 6.95%.
For the molecule `CCCCCCCCCCCCCCCCP(=O)(O)OP(=O)(O)OCC1OC(n2cnc3c(N)ncnc32)C(O)C1O` (stereo not given), the growth inhibition in assay [1] is 58.3%; in assay [2], 53.2%; in assay [3], 88.2% (active); in assay [4], 58.6%; in assay [5] it was 44.6%; in assay [6], 80.3% (active).
On to `CCN(CC)C1CCCCC1`, for which the growth inhibition was 19.8% in assay [1]; 16.1% in assay [2]; -0.9% in assay [3]; -35.7% in assay [4]; -0.9% in assay [5]; 11.2% in assay [6].
Take `CCOP(=O)(OCC)/C(C#N)=C/c1cnc[nH]1`: the growth inhibition was -51.6% in assay [1]; -30.6% in assay [2]; -38% in assay [3]; -17.2% in assay [4]; -20.2% in assay [5]; -54.5% in assay [6].
For `C#CC1(OC(C)=O)CCC2C3CCC4=CC(=O)CCC4(C)C3CCC21C` (stereo not given), the growth inhibition was 32% in assay [1]; 6.1% in assay [2]; 4.4% in assay [3]; -11.2% in assay [4]; -8.8% in assay [5]; 19.7% in assay [6].
As for `O=C1NC(=O)C2(CCOCC2)C(=O)N1`, the growth inhibition is -5.15% in assay [1]; 3.3% in assay [2]; -19.1% in assay [3]; -18.4% in assay [4]; -17.5% in assay [5]; 0.15% in assay [6].
As for `CC[N+](CC)(CC)CC.[C-]#[O+].[C-]#[O+].[C-]#[O+].[Cr+4].[c-]1[c-][c-][cH-][c-]1`, the growth inhibition in assay [1] was 11.3%; in assay [2], 12.4%; in assay [3] it was 8.75%; in assay [4], -10.8%; in assay [5], 6.65%; in assay [6], -5.8%.
For `O=[P+](O)c1cccnc1`, the growth inhibition is 6.6% in assay [1]; -8.05% in assay [2]; 14.2% in assay [3]; 17.4% in assay [4]; 16.7% in assay [5]; 13.8% in assay [6].
